Lmaj promast: inhibitors of Leishmania major promastigote growth. Leishmania major promastigotes, resazurin fluorescence viability. inhibition, % at 10 µM. 9% of 200,000 active. AID 1063; in the data active means inhibition above about 50%;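 further: promastigotes grown with compound for 44 hours at 28 °C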
KCC2 mod: KCC2 (human) Cl- transport modulation | AID 1456 | Q9H2X9 | 2.2% of 190,000 active | KCC2 cells, thallium flux FluoZin-2 fluorescence | B-score of Tl+ flux slope (higher = more flux/activation; lower = inhibition) at 10 µM;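 active means thallium flux slope and its plate-corrected score both differing from the plate sample mean at a set confidence after two filtering rounds, in either direction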;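 further: slope of fluorescence scaled to starting intensity during 10 to 20 s after thallium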
Target sequence (Q9H2X9 whole entry, looked up): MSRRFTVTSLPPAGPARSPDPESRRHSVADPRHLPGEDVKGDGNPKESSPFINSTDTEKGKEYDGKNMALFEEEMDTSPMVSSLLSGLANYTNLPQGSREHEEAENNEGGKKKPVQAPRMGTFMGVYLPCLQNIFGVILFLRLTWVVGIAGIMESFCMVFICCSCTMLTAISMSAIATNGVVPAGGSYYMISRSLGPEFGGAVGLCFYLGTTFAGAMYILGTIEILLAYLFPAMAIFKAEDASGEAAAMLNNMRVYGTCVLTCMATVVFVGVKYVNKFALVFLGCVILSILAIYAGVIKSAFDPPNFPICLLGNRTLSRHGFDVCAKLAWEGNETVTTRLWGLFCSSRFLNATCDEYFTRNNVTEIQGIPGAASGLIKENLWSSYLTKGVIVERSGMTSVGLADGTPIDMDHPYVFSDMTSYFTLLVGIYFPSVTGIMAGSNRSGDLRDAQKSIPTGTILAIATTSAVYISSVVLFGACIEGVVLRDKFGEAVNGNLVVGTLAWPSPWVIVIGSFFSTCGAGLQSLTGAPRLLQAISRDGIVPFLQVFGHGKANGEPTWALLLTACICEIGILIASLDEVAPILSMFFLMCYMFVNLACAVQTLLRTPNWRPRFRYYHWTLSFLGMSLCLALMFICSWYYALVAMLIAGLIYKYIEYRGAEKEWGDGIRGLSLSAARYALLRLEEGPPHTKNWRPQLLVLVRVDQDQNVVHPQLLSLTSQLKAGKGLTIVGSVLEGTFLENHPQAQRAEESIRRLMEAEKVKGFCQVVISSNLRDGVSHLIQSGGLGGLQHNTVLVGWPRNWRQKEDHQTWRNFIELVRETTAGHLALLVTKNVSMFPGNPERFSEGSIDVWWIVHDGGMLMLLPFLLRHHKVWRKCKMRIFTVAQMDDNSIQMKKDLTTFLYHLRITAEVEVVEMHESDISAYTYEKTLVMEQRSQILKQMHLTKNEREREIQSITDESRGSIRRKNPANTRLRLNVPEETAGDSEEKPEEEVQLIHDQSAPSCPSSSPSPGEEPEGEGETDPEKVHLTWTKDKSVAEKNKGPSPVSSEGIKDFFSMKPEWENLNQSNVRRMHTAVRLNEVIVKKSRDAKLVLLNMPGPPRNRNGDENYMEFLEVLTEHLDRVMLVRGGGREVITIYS
m-calpain inh: inhibitors of pig calpain II | purified calpain II, fluorogenic peptide substrate, 30 min | 0.37% of 220,000 active | inhibition, % at 16 µM;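 active means inhibition above about 50%, limit read from the data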
WT yeast gro inh: growth inhibition of WT yeast, mitochondrial fusion screen; mitochondrial fusion phenotypic screen, WT strain; inhibition, % at 10 µM; 2.1% of 190,000 active; AID 1362; in the data active means inhibition above about 58%; tested in S. cerevisiae
ROMK primary: modulators of human ROMK potassium channel; B-score at 10 µM; Tet-inducible ROMK, thallium flux fluorescence; actives lie on both sides; P48048; 2% of 130,000 active;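 active means signal ratio slope over the read window, or its plate-corrected B-score, at least 3 SD from the plate mean, either direction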;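 further: B-score of the F/F0 ratio slope over 7 to 12 s after thallium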
Starred values were filed as active, the others as inactive; . = no result given. In the library only some 12% were active in any assay of this set; here they are far more common.

SMILES	Lmaj promast	KCC2 mod	m-calpain inh	WT yeast gro inh	ROMK primary
CSc1ncccc1C(=O)OCC(=O)c1ccc(Br)s1	-10.6	0.972	5.0	-3.8	0.0051
CCOc1ccc(NS(=O)(=O)c2ccc3[nH]cc(C(=O)N(CC)CC)c(=O)c3c2)cc1	-4.8	-0.583	12.6	5.8	0.661
O=C(Nc1ccc(S(=O)(=O)Nc2ncccn2)cc1)c1ccc(N2CCCC2=O)cc1	.	0.418	-37.2	.	.
COc1ccc(CN2CCN(c3ccccn3)CC2)cc1OCc1ccccc1	72.5*	-0.0115	-12.9	13.1	.
COc1ccc(N2CCN(C(=S)NC(=O)c3cccs3)CC2)c([N+](=O)[O-])c1	2.8	89.8*	11.2	60.5*	3.45*
CCCS(=O)(=O)c1nc(S(=O)(=O)c2ccc(C)cc2)c(N2CCCC2)s1	1.1	0.983	-33.6	1.9	.
CCCC(=O)Nc1ccc2oc(=O)ccc2c1	-3.9	0.442	-160.2	-2.1	0.113
CCN(CC)S(=O)(=O)c1cccc(C(=O)NC(Cc2c[nH]c3ccccc23)c2nnc3n2CCC3)c1 (configuration not stated)	63.1*	0.304	-0.7	0.5	.
O=c1oc2ccccc2cc1-c1csc(Cc2nc(-c3ccc(Br)cc3)cs2)n1	0.8	.	-22.9	12.3	.
O=C(CC1NCCNC1=O)OCCCc1ccccc1 (configuration not stated)	-5.4	0.945	-26.0	4.7	.
CC1=CC(C)(C)N(C(=O)c2ccc(F)cc2)c2cc3c(cc21)OCO3	36.3	0.947	-4.1	71.2*	0.452
CC(=O)c1cccc(CN2CCN(CCc3ccccc3)C(CCO)C2)c1 (configuration not stated)	67.6*	0.319	9.9	4.6	1.56
Cc1nc(-c2cccc(Br)c2)ccc1C(=O)O	-12.5	-0.133	-18.4	-10.7	-0.48
CS(=O)(=O)N(CC(=O)Nc1ccccc1C(=O)NCCc1ccccc1)c1ccc2c(c1)OCCO2	99.1*	0.011	18.4	43.0	-0.34
CCCC(=O)NC(=S)Nc1cc(-c2nc3ncccc3o2)ccc1C	.	-0.21	20.4	.	.
COC1(OC)C(/C=C/c2ccc(Cl)cc2)C(C#N)(C#N)C1(OC)OC (configuration not stated)	85.2*	-0.0387	-34.6	-7.9	-1.2
Cc1cccc(NC(=O)C2CCN(S(=O)(=O)c3c(C)noc3/C=C/c3ccco3)CC2)n1	98.7*	-1.51	3.3	12.5	0.0736
CCN1CCN(C(=O)CN(c2cccc(Br)c2)S(=O)(=O)c2ccccc2)CC1	98.5*	-0.0104	3.0	-3.9	0.023
CCCCC(=O)Nc1ccc(C(=O)Nc2ccc(S(=O)(=O)Nc3nccc(C)n3)cc2)cc1	78.2*	1.07	-35.1	-15.2	-0.0292
Clc1ccc(C[n+]2cc(-c3ccccc3)n3c2CCCCC3)c(Cl)c1	100.3*	-0.926	36.0	17.0	.
COc1ccc(OC)c(C(=O)CSc2nnc(-c3cccnc3)n2C)c1	-6.6	0.0651	-1.6	-10.6	.
O=C1CCC(C(=O)NCCCn2ccnc2)N1 (configuration not stated)	66.0*	.	-19.8	3.8	0.0992
Cc1nc(-c2ccc(S(=O)(=O)N3CCN(CCc4ccccc4)CC3)s2)cs1	.	0.693	-4.0	.	-1.52
Cc1occc1C(=O)N/N=C/C1=C(N2CCOCC2)C(=C\c2ccc(Cl)cc2)/CC1	-2.6	-0.455	-58.3	-11.6	.
O=C(c1ccc2c(c1)OCO2)N(c1ccc(Cl)cc1)C1C=CS(=O)(=O)C1 (configuration not stated)	-2.2	-0.892	-30.5	7.3	.
SMILES	Lmaj promast	KCC2 mod	m-calpain inh	WT yeast gro inh	ROMK primary
Nc1nc(SCC(=O)N2CCCC2)[nH]c(=O)c1NC(=O)c1cccs1	.	0.47	-20.7	.	.
COC(=O)C1C(c2ccc(OC)cc2)Nc2nnc(C(F)(F)F)n2C1(C)O (configuration not stated)	1.0	0.681	16.8	18.4	-0.875
O=C(Nc1nnc(C23CC4CC(CC(C4)C2)C3)s1)c1ccc(N2C(=O)CCC2=O)cc1	17.2	.	-57.4	-1.5	.
CC1=CC(C)(C)Nc2ccc(OC(=O)CN3C(=O)CCC3=O)cc21	100.4*	0.0706	-440.9	-15.8	.
O=C(CSc1cccs1)Nc1cccc2ccccc12	63.7*	-0.471	17.9	-4.0	-1.41
CCCC(=O)NC(c1ccco1)c1cc([N+](=O)[O-])c2cccnc2c1O (configuration not stated)	3.7	-0.0339	-88.4	-27.2	.
COc1ccccc1OCCCCN1CCN(C(c2ccccc2)c2ccccc2)CC1	93.2*	-0.176	9.8	47.4	-1.39
O=C(c1ccc(CN2CCc3ccccc3C2)cc1)N1CCN(c2ccc(F)cc2)CC1	2.9	.	.	.	.
Cc1ccccc1-c1nnc(SCc2ccc(F)cc2)o1	-3.1	.	-16.6	59.6*	0.768
CCCCCC(=O)N1CC2(C)CN(C(=O)CCCCC)CC(C)(C1)C2=O	-5.0	.	9.8	-7.0	0.52
COc1ccc(OC)c(NC(=O)CSc2nncc3ccc(OC)c(OC)c23)c1	.	-1.58	7.4	.	0.771
COc1cccc(C2=CC(c3cc(OC)ccc3OC)n3nnnc3N2)c1 (configuration not stated)	92.0*	0.513	21.6	22.3	.
O=C(COC(=O)c1cccc([N+](=O)[O-])c1)NCC1CCCO1 (configuration not stated)	-3.0	0.636	6.5	.	0.531
COC(=O)c1ccc(NC(=S)N2CCN(Cc3ccccc3OC)CC2)cc1	-2.9	-2.06	-4.8	15.3	0.41
CSc1cccc(NC(=S)N2CCC(N(C)C3CCCCC3C)CC2)c1 (configuration not stated)	82.1*	0.0686	-4.0	-3.3	0.164
COc1ccc(C2C(C(=O)c3ccccc3)N3c4ccccc4C=CC3C2[N+](=O)[O-])cc1 (configuration not stated)	44.2	0.387	-88.8	12.3	-3.72*
COc1cc2c(cc1OC)CN(S(=O)(=O)c1ccc3c(c1)OCCO3)CC2	-1.9	.	13.2	-3.0	.
COc1ccc(N(C(=O)Cn2nnc(-c3ccc(Cl)cc3)n2)C(C(=O)NCC2CCCO2)c2ccc(C)cc2)cc1 (configuration not stated)	-4.0	.	26.7	19.4	.
CC(C)C(=O)NC(NC(=S)Nc1ccc(S(N)(=O)=O)cc1)C(Cl)(Cl)Cl (configuration not stated)	27.4	-0.0356	13.1	-1.0	1.08
COc1ccc(C(=O)Nc2ccc(Cl)cc2C(=O)NCCN2CCOCC2)cc1	5.9	0.557	-11.3	70.8*	.
CCNC(=O)c1ccc(C2SCC(=O)N2CCc2ccccc2)cc1 (configuration not stated)	-2.0	0.246	-0.3	-2.6	-0.524
COc1ccc(C(=O)C2CCCN(Cc3sc(N4CCCC4)nc3Cl)C2)c(OC)c1 (configuration not stated)	99.4*	-0.321	-4.4	5.2	0.026
COc1cc(/C=N/NC(=O)COc2c(C)cc([N+](=O)[O-])cc2C)ccc1OC(=O)c1ccccc1	98.8*	0.527	-50.2	14.1	-0.3
CCN(Cc1cc2cc(C)ccc2[nH]c1=O)C(=O)c1cccc([N+](=O)[O-])c1	.	0.0438	1.2	.	.
COc1c(S(=O)(=O)NCCCN2CCOCC2)ccc(Cl)c1Cl	.	1.6	-5.7	.	.
COc1ccc(/C=C/C(=O)c2ccccc2O)cc1	2.7	1.24	23.9	35.2	0.0343
COc1ccc(OCC(=O)NCCc2c[nH]c3ccccc23)cc1	64.4*	-2.17	-18.9	-1.6	.
Cc1ccc(C2=N/C(=C\c3cccnc3)C(=O)O2)cc1	66.2*	-0.127	14.9	11.6	1.23

Compound activity deposited in PubChem by several laboratories.
